Data reported in paper PMC5540273 (PLoS ONE, 2017).

system: DMPK; conditions: concentration: 1 μM, replicates: in singlicate; n = 1
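Further: KINOMEscan kinase panel screen.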

SMILES	%Inh [%]
CCn1c(-c2ccoc2)nc2cnccc21 [SB-733887]	0
O=c1cc(N2CCOCC2)nc2n(Cc3ccc(F)c(Cl)c3)ccn12 [GSK2297099]	0
Cc1cccc(-c2nc(Nc3ccc4c(cnn4C)c3)c3ccccc3n2)n1 [GW876731]	8
Cl.NS(=O)(=O)c1cccc(Nc2cc(-c3ccc(F)cc3)n[nH]2)c1 [GW824645]	1
COc1cc(Nc2nccc(N3CCC(NC(=O)C4COc5ccccc5O4)C3)n2)cc(OC)c1OC (centres unmarked) [GSK1379761]	0
COC(=O)c1c(-c2ccccc2)c2cc(Br)ccc2c(=O)n1Cc1ccc(NC(=O)CCC(=O)O)cc1	0
CN1C(=O)C(Nc2cc(Cl)c(O)c(Cl)c2)=C(c2ccc(Cl)cc2)C1=O [SB-404321]	0
CCC(=O)c1c(-c2ccccc2)c2cc(Cl)ccc2c(=O)n1Cc1cc(S(C)(=O)=O)n(CC(N)=O)n1	0
Nc1ncnc2c1ncn2-c1ccc(Cl)cc1 [AH2635]	0
O=C(NCc1cccs1)c1cc(C(=O)c2c(Cl)cccc2Cl)c[nH]1 [GW823670]	6
CCn1c(-c2nonc2N)nc2ccccc21 [SB-693162/GW549034]	0
O=C(NCCNc1ccnc(Nc2ccc(F)cc2)n1)Nc1ccc2c(c1)OCO2 [GSK1379882]	0
COc1ccc(Nc2nccc(N3CCC(NS(=O)(=O)c4ccc(NC(C)=O)cc4)C3)n2)cc1 (centres unmarked) [GSK1379729]	0
COc1cc2nccc(Nc3cccc(Oc4ccccc4)c3)c2cc1OC.Cl [GW284543]	0
